# Shown are actives, neighbours in structure and some others; about 10% of the full set was active somewhere.
# ALDH1A1 block: ALDH1A1 (human) enzyme inhibition. P00352. Purified ALDH1A1, NADH fluorescence, propionaldehyde substrate. Potency, µM (top dose mostly 75.3 µM), without a hit: top-dose activity, negative = inhibition, actives largely listed as inhibitors. 7.3% of 220,000 active. AID 1030;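 also: potency is read from the fitted curve at half-maximal effect; plate controls were no enzyme wells and a reference inhibitor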
# Target sequence (P00352 whole entry, looked up): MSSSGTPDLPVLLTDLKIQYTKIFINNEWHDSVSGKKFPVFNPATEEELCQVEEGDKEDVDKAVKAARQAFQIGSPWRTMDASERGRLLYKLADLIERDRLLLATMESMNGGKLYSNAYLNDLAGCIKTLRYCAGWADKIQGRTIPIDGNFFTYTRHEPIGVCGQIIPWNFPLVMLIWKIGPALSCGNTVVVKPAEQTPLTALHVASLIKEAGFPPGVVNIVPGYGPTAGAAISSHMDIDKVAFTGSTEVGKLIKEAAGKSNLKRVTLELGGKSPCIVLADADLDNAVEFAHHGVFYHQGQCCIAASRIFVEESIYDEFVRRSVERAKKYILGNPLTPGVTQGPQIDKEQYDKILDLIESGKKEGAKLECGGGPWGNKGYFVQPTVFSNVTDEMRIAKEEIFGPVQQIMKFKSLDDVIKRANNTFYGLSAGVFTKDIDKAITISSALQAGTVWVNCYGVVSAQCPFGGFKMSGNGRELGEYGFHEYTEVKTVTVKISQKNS
# IMPase inh: IMPase inhibition in cells. P97697. CHO-M1 cells, IP1 accumulation, HTRF TR-FRET ratio. inhibition (IP1 accumulation), % at 46.1 µM. 120,000 tested, under 10 active; active = well fitted curve in the direction sought with a large enough effect in the signal ratio, not every such curve was filed as active; inconclusive = small, poorly fitted or top-dose-only effect, or a change in a side signal; inactive = no such curve, though single readings can be large or run the other way; the % refers to the signal ratio;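 also: cells stimulated with carbachol in lithium chloride buffer; plate controls were DMSO basal wells for no effect and reference inhibitor wells for full effect; higher means more IMPase inhibition seen as more IP1 and lower FRET ratio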
#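 CHO-M1 cells (CHO stably expressing M1 receptor), compound up to 46 uM final, stimulated with carbachol (50 uM as added) in buffer with 50mM LiCl, pH 7.4, 30 min at 37C. Cytosolic IP1 read by TR-FRET; AC50 from Hill fits.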
# Luc counter: counter-screen: inhibitors of Kinase-Glo firefly luciferase; Q27757; Kinase-Glo luciferase, ATP luminescence, 8 min; Potency, µM (titrated, usually from 38.3 µM), for inactives: top-dose activity change, negative = inhibition, actives largely listed as inhibitors; 0.28% of 200,000 active; active = well fitted inhibition curve with a large enough effect; inconclusive = small, poorly fitted or top-dose-only effect; also: potency is read from the fitted curve at half-maximal effect; nearly all actives have a fitted effect of over 60% in size
#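 Compound is pinned into ATP-containing buffer (10 uM ATP, imidazole pH 7.2, 7 mM MgCl2). Kinase-Glo luciferase reagent is then added. Light output is recorded following an 8-min room-temperature incubation.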
# HPGD inh: HPGD (human) dehydrogenase inhibition. 4.3% of 150,000 active. purified HPGD, NADH fluorescence kinetic, PGE2 substrate. Potency, µM, for inactives: at the highest dose activity change, negative = inhibition, usual class: inhibitors. AID 894. P15428; also: potency is read from the fitted curve at half-maximal effect
# Target sequence (P15428 whole entry, looked up): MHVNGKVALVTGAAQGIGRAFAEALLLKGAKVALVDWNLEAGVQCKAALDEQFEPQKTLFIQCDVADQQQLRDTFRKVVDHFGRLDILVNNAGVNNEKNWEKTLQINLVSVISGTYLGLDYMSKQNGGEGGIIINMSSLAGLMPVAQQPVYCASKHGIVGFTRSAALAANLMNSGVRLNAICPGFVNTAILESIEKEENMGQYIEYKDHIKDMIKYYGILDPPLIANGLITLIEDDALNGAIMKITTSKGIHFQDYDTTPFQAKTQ
#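 NADH formation kinetics: reaction with 30 uM PGE2 and 1 mM NAD+ (final), 20 nM enzyme, Tris-HCl pH 8 with Tween 20, after 15 min compound preincubation at room temperature. Fluorescence change, last versus first of five reads.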
# PNC inhibitor: blocks assembly of the perinucleolar compartment | 3.1% of 140,000 active | activity change (PNC), negative = inhibition, % at 10 µM | PC3M PTB-GFP, PNC prevalence imaging, 16 h; stronger effect = lower value;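 active = readout at or below -70, meaning at least 70% loss of cells showing the perinucleolar compartment, a nuclear body marking cancer cells; inconclusive = readout between -30 and a set limit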;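 also: plate controls were DMSO wells for no effect and camptothecin positive control wells for full effect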
#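 Compounds are pinned in duplicate onto adhered PC3M cells stably expressing GFP-tagged PTB and incubated 16 h at 37 C. Cells are then fixed, nuclei stained with Hoechst, and PNC-positive cells counted.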
# Lamin A splicing: modulators of lamin A splicing; HeLa LMNA splicing GFP/RFP minigene ratio, 48 h; Potency, µM (titrated, usually from 46.1 µM), inactives show at the highest dose ratio change, negative = inhibition, most hits filed as inhibitors; 0.01% of 200,000 active; active = well fitted inhibition curve with a large enough effect in the signal ratio, with a control signal flat, not every such curve was filed as active; inconclusive = small, poorly fitted or top-dose-only effect, or effect the other way, or a change in a side signal; the % refers to the signal ratio; also: potency is read from the fitted curve at half-maximal effect
#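 S3 HeLa cells stably expressing lamin A-EGFP splicing minigene plus DsRed2, 600 cells/well, 48 h compound exposure at 37C. Laser-scanning cytometry; analysed as GFP (500-530 nm)/RFP (575-640 nm) total intensity ratio; 0.5% DMSO vehicle.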
# An asterisk follows results filed as active; ? = inconclusive; · = no result given; ! = not active in a repeat; [ ] = dose if it differs, or a comment. Unless noted, calls follow the shape of the dose curve; as a rule, active = well fitted inhibition curve with a large enough effect (not every such curve was filed as active); inconclusive = small, poorly fitted or top-dose-only effect, or another doubt; inactive = no such curve, though single readings can be large or run the other way. Unless noted, % is scaled to controls: 0 for no effect and ±100 for the full control effect.
SMILES,ALDH1A1 block,IMPase inh,Luc counter,HPGD inh,PNC inhibitor,Lamin A splicing
CCOC(=O)c1ccccc1NC(=O)c1sc2nc3n(c(=O)c2c1C)CCCCC3,·,·,·,·,·,-1%[46 µM]
CC(C)N=c1scc(-c2cccs2)n1/N=C/c1ccc(O)c(O)c1O,?,·,-1%,?,?,?
CN1CCN(c2nc(-c3ccc(Br)cc3)nnc2-c2ccccc2)CC1,22µM*,-3,-2%,-12%,10,?
O=C(Nc1ccc2c(c1)OCO2)c1ccc(NC2CC2)c([N+](=O)[O-])c1,-4%,2,2%,-15%,-24,-30%
O=C(Cc1cccs1)N1CCCC(c2nc3c(nnn3Cc3ccc(F)cc3)c(=O)[nH]2)C1 (stereo not given),1%,-7,0%,28µM*,32,25%
CC(C)COc1nc2ccccc2c(=O)n1OCC(=O)O,-2%,-2,-2%,-10%,?,-6%
COc1ccc(S(=O)(=O)Nc2ccc(S(=O)(=O)N3CCCCC3)cc2)cc1,0.35µM*,10,2%,-11%,18,0%
COc1ccc(C2CC(=O)N3CN(c4ccc(C)c(Cl)c4)CSC3=C2C#N)cc1OC (stereo not given),7.9µM*,-16,-1%,?,14,-16%
CCCCc1ccc(NC(=O)CSc2nc3ccccc3nc2N2CCCCC2)cc1,·,-2,·,·,·,·
O=C1NC(=O)C(c2ccccc2[N+](=O)[O-])=C1Nc1ccc(O)c(Cl)c1,28µM*!,-3,0%,-14%,·,?
COCCn1c(C)cc(/C=C2/NC(=O)N(c3cccc(Cl)c3)C2=O)c1C,?,·,1%,·,·,0%[46 µM]
N=c1n(-c2ccccc2)c(O)cc(=O)n1-c1ccccc1,4%,-5,-4%,-6%,55,4%
Cc1noc2ncnc(N3CCN(c4ccc(F)cc4)CC3)c12,7%,·,-2%,·,·,·
CC(=O)Nc1ccc(N2C(=O)CC(c3ccccc3)CC2=O)cc1,2%,1,2%,-13%,-9,6%
COCCN(CCOC)c1cc(C)c(C#N)c2nc3ccccc3n12,?,-3,1%,?,-95*,3%
COc1cc(NC(=S)NC(=O)c2ccc(C(C)(C)C)cc2)ccc1NC(=O)c1cccs1,12µM*,-4,1%,-9%,-115*,?
COc1ccc(NS(=O)(=O)c2cc(NC(=O)c3sccc3C)ccc2N2CCOCC2)cc1,-10%,·,·,·,·,·
Clc1ccc(-c2cn3nc4c(nc3n2)CCCC4)cc1,?,8,?,?,30,-3%
O=C1C(=C(O)c2ccccc2)C(=O)c2ccccc21,4µM*,2,-2%,-25%,4,?
CCN(CC)c1ccc(/C=N/Nc2ccccc2)c(O)c1,3.5µM*,5,-7%,28µM*,-25,21%
Cc1c(Cl)c(C(=O)NC2C3CC4CC(C3)CC2C4)nn1C (stereo not given),?,·,0%,20µM*,?,?
O=C(NNc1nc2ccccc2s1)c1ccc(F)cc1,-12%,·,1%,-11%,-23,?
CN(Cc1cccc(Cl)c1Cl)C(=O)c1ccc(NC(=O)CC#N)cc1,-15%,-8,-2%,18µM*,16,-3%
Cc1ccc(CNC(=O)CCCn2c(=O)c3ccccc3n(Cc3ccccc3C)c2=O)cc1,·,-5,·,·,·,·
O=C(OC1CCOC1=O)c1ccc(N2CCCC2)c([N+](=O)[O-])c1 (stereo not given),14µM*,·,5%,·,·,12%[46 µM]
SMILES,ALDH1A1 block,IMPase inh,Luc counter,HPGD inh,PNC inhibitor,Lamin A splicing
CC(C)(C)C1CCc2c(sc(NC(=O)C3c4ccccc4Oc4ccccc43)c2C(N)=O)C1 (stereo not given),·,-11,·,·,·,·
CC(C)c1ccc(C2NC(=S)NC3=C2C(=O)CCC3)cc1 (stereo not given),4µM*,8,0%,-2%,5,?
Cc1ccc(-c2nc3ccccc3[nH]2)cc1NC(=O)/C=C/c1ccco1,13µM*,6,-7%,-19%,55,13%
CCC1=C(OC(=O)N(CC)CC)N2C(=O)OC(=NCCOC)[C@]2(C)[C@H]2C1=CC[C@H]1C(=O)N(CC)C(=O)[C@H]12,-8%,·,-6%,-2%,·,·
CCC(=O)N1N=C(c2ccc(NS(C)(=O)=O)cc2)CC1c1ccc(N(C)C)cc1 (stereo not given),-10%,·,1%,·,·,7%[9.22 µM]
COCCn1c(=O)c(-c2ccccc2)nc2cnc(N(C)C)nc21,?,·,·,·,·,-8%
CN(C(=O)c1cnc(N2CCN(c3ncccn3)CC2)c2ccccc12)c1ccc(Cl)cc1,9%,-12,-2%,22µM*,4,?
COc1ccccc1C(=O)Nc1cc(-c2cccc(Br)c2)nn1-c1ccccc1,·,·,·,·,·,-17%[46 µM]
N#Cc1c(SCC(N)=O)nc(-c2ccccc2)c2c1CCCC2,22µM*,?,-2%,-7%,-26,?
CC1CCCC(C)N1/N=C/C=C/c1ccccc1[N+](=O)[O-] (stereo not given),3.5µM*,·,2%,·,·,-16%[46 µM]
Cc1ccccc1C(=O)NC(=S)Nc1ccc(S(=O)(=O)N2CCN(C)CC2)cc1,10µM*,6,-4%,?,41,-5%
Cc1cc(S(=O)(=O)N2CCCC2)ccc1OCC(=O)NCc1ccco1,10µM*,-1,3%,?,-18,8%
Cc1nc(NS(=O)(=O)c2ccccc2)sc1NC(=O)OCCN(C)C,14µM*,3,-1%,-4%,36,1%
COc1ccc(-c2nc3cnc(Nc4cccc(OC)c4)nc3n(C[C@H]3CCCO3)c2=O)cc1,-13%,·,·,·,·,20%
CC(C)C[C@H](NC(=O)C1OC1C(=O)O)C(=O)NCCCCN=C(N)N (stereo not given in full),-4%,·,-9%,-6%,·,?
COCCNC(=O)c1ccc(C(=O)C(=O)c2ccccc2)cc1,-13%,·,-1%,14µM*,24,0%
N/C(=N\OC(=O)CCC1CCCC1)c1cccc([N+](=O)[O-])c1,-2%,-2,·,·,-24,-11%
Cc1ccc(S(=O)(=O)Nc2ccccc2CNc2ncc(Br)cc2Br)cc1,?,·,0%,-18%,?,?
C=CC[C@@H]1[C@H](O)CC[C@@]2(C)[C@H]1CC[C@@H]1[C@@H]2CC[C@]2(C)C([C@H](C)CCCC(C)C)CC[C@@H]12 (stereo not given in full),9%,·,·,·,·,·
COc1ccc(OCC(O)CNC(=O)Nc2ccccc2)cc1 (stereo not given),-4%,·,·,·,·,·
Cc1cc2nc(SCCOC(=O)Nc3ccc(Cl)cc3)nc(C)c2cc1C,3%,3,13%,14µM*,-18,6%
C=CCSC1=C(C#N)C(c2ccc(C(C)C)cc2)CC(=O)N1 (stereo not given),28µM*,11,16%,-14%,-1,-6%
CCOc1ccccc1N(CC(=O)N1CCOCC1)S(=O)(=O)c1ccc(SC)cc1,8.9µM*,1,1%,2%,-8,9%
COc1ccc(CNC(=O)c2ccc(CS(=O)(=O)Cc3ccccc3F)o2)cc1,?,·,-1%,·,·,·
CN1C(=O)CC(Sc2ccccc2C(=O)O)C1=O (stereo not given),-15%,0,-3%,-5%,-30,10%
